Rows were chosen to be rich in hits. Some 5.2% of all compounds tested hit in one or more screens of this group.
esBAF inh: SWI/SNF esBAF complex inhibition; mouse ES cells, Bmi1-luciferase knock-in reporter, 24 h; 100% = twice the neutral-well signal; reporter increase, % at 12.5 µM; 350,000 compounds, 2% hits; in the data active = activation above about 40%;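 note: a rise in the Bmi1 reporter signal indicates esBAF inhibition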
NR3A LBD binder: modulates the human NR3A ligand-binding domain. AID 1259313. Tm shift relative to glycine control, % at 25 µM. NR3A LBD differential scanning fluorimetry, Tm shift; 0% = protein alone, 100% = glycine-bound protein. 340,000 compounds, 2.5% hits;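 active = melting temperature shift of at least 10% of the positive control shift, at one fixed dose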
NadD inh: inhibitors of Staphylococcus aureus NadD. purified NadD enzyme, colorimetric absorbance read-out. inhibition, % at 20 µM. 360,000 compounds, 0.78% hits. AID 602399; in the data active = inhibition above about 26%
SKN-1 block: blocks SKN-1 activity in C. elegans | C. elegans VP596 Pgst-4::GFP/RFP ratio, acrylamide-induced, 24 h | 360,000 compounds, 0.49% hits | inhibition, % at 21.8 µM;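 active = interference check ratio from 0.5 to 1.5 plus GFP to RFP signal ratio inhibition reaching or exceeding a fixed threshold, cut at about 30% in these data, passing the limit was not always enough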
SMARCA2 act: SMARCA2 function activation, primary screen; MG213 cells, MMTV-luciferase reporter, dexamethasone, overnight; activation, % at 9.1 µM; 370,000 compounds, 1% hits; AID 652017; in the data active = activation above about 7.8%
Vif imaging: inhibitors of HIV Vif. HEK293T cells, Vif self-association by quenched fluorescence, imaging, 24 h. 340,000 compounds, 0.35% hits. inhibition, % at 7.49 µM; in the data active = inhibition above about 50%, passing the limit was not always enough
Of the large screens only hits and unclear results are named; the others gave an inactive call.

Cc1ccc(Nc2ccc([N+](=O)[O-])cn2)cc1Cl	esBAF inh inconclusive, NR3A LBD binder 14
Cc1ccc(CNc2nc3ccccc3n2C)cc1	none
CC(C)c1nnc(NC(=O)c2ccc3c(c2)OCO3)s1	none (no result: esBAF inh)
CCCCC(=O)N1CCN(c2nc3ccc(Cl)cc3s2)CC1	esBAF inh 50
O=C(NC1CCCC1)[C@H]1[C@H](CO)[C@H]2Cn3c(ccc(-c4ccccc4)c3=O)[C@@H]1N2CCc1ccccc1	none (no result: NR3A LBD binder, NadD inh, SKN-1 block, SMARCA2 act, Vif imaging)
COCC#Cc1ccc2c(c1)O[C@@H](CN(C)C(=O)c1ccccc1)[C@H](C)CN([C@@H](C)CO)S2(=O)=O	none (no result: NR3A LBD binder, NadD inh, SKN-1 block, SMARCA2 act, Vif imaging)
O=S(=O)(c1cccc(F)c1)N1CC[C@@H]2[C@H](CO)Nc3ccc(C#Cc4cccc(F)c4)cc3[C@@H]21	none (no result: NR3A LBD binder, NadD inh, SKN-1 block, SMARCA2 act, Vif imaging)
CC(=Nc1ccc(C)c(C)c1)C1=C(O)CSC1=O	esBAF inh 51
Nn1c(SCC(=O)N2CCCC2=O)nnc1-c1cccs1	none (no result: esBAF inh)
CCOc1ccc(C2C(C(=O)c3ccco3)=C(O)C(=O)N2CCCn2ccnc2)cc1 (stereo not given)	esBAF inh 54
C[C@@H]1CN([C@H](C)CO)C(=O)c2cccc(NC(=O)C3CC3)c2O[C@@H]1CN(C)S(=O)(=O)c1ccc(F)cc1	none (no result: NR3A LBD binder, NadD inh, SKN-1 block, SMARCA2 act, Vif imaging)
C[C@@H]1CN([C@H](C)CO)C(=O)CCCn2cc(nn2)CO[C@H]1CN(C)C(=O)c1ccccc1	Vif imaging 70 (no result: NR3A LBD binder)
O=C(COc1ccccc1[N+](=O)[O-])Nc1ccccc1N1CCCCC1	none (no result: SMARCA2 act)
COc1ccc2nc3cc([N+](=O)[O-])ccc3c(NNc3ccc([N+](=O)[O-])cc3)c2c1	Vif imaging 67
COc1ccc(S(=O)(=O)Nc2ccc3c(c2)C(=O)N([C@H](C)CO)C[C@@H](C)[C@H](CN(C)C(=O)NC(C)C)O3)cc1	none (no result: NR3A LBD binder, NadD inh, SKN-1 block, SMARCA2 act, Vif imaging)
COc1cccc(C2=NN(C(C)=O)C(c3cccs3)C2)c1 (stereo not given)	SKN-1 block 36
Cc1ccc(/C(=N/Nc2ncnc3ccccc23)C(=O)O)cc1	esBAF inh 52
Cc1ccc(NC(=O)CSc2nn(-c3ccc(Cl)cc3)c(=S)s2)cc1S(=O)(=O)N(C)C	none
Cc1sc2nc(SCc3ccc(C(=O)O)cc3)n(Cc3ccco3)c(=O)c2c1C	none
CCCc1c(C(=O)N/N=C/c2cccc3ccccc23)nnn1-c1nonc1N	NR3A LBD binder 39.5
C[C@H](CO)N1C[C@H](C)[C@@H](CN(C)C(=O)c2ccc3c(c2)OCO3)Oc2cc(-c3cncnc3)ccc2S1(=O)=O	none (no result: NR3A LBD binder, NadD inh, SKN-1 block, SMARCA2 act, Vif imaging)
Cc1cccc2c1OCC/C2=N\NC(=O)COc1ccccc1Cl	esBAF inh 70.2
N/C(=N\NC(=O)Nc1ccc(Cl)cc1)c1ccccn1	esBAF inh 47
O=C(c1cc(-c2ccccc2)on1)N1CCc2ccccc2C1	SKN-1 block 37.5 (no result: esBAF inh)
Cc1[nH]c2ccccc2c1/C=N/Nc1nc(Nc2ccc(F)cc2)nc(N2CCOCC2)n1	none
CC1=NN(c2nc(-c3ccc(C)cc3)cs2)C(=O)C1N=Nc1ccccc1O (stereo not given)	NR3A LBD binder 10.6 (no result: esBAF inh)
Cc1cc(-c2nc3cccnc3s2)ccc1NS(=O)(=O)c1cccs1	esBAF inh 45
O=C(O)C1Nc2c(O)cc(Cl)c([N+](=O)[O-])c2C2C=CCC12 (stereo not given)	NadD inh 63 (no result: esBAF inh, Vif imaging)
O=C(c1cccc(F)c1)N1C[C@H]2[C@@H](c3ccccc31)[C@H](CO)N2C(=O)c1ccccn1	none (no result: NR3A LBD binder, NadD inh, SKN-1 block, SMARCA2 act, Vif imaging)
CCC(=O)N1C[C@H](C)[C@H](OC)CN(C)C(=O)c2cc(NC(=O)C3CCOCC3)ccc2OC[C@H]1C	none (no result: NR3A LBD binder, NadD inh, SKN-1 block, SMARCA2 act, Vif imaging)
Cc1ccc(CC(=O)Nc2cc([N+](=O)[O-])ccc2F)cc1	none (no result: esBAF inh)
CCOC(=O)c1ccc(NC(=O)c2nn(CC)cc2Br)cc1	none
Cc1cccc(NS(=O)(=O)c2ccc(C(=O)N3CCCC3)cc2)c1C	NR3A LBD binder 19
CC(C)N(C(=O)[C@H]1C[C@H](CC(=O)NCc2ccco2)C(=O)N2CCc3c([nH]c4cc(CCC(=O)N(C)C)ccc34)[C@]12C)C(C)C	SMARCA2 act 7.9
O=C(c1cccc(Br)c1)N1CCN(C(=O)N2CCOCC2)CC1	none
C[C@@H]1CN([C@H](C)CO)C(=O)Cc2cc(NC(=O)Cc3cn(C)c4ccccc34)ccc2O[C@@H]1CN(C)C(=O)Nc1ccccc1	none (no result: NR3A LBD binder, NadD inh, SKN-1 block, SMARCA2 act, Vif imaging)
O=C(Nc1nccs1)c1ccc(COc2ccc(F)cc2)o1	esBAF inh 60.5 (no result: Vif imaging)
Cc1ccc(C)c(NC(=O)CN(C)C(=O)C2=NNC(=O)CC2)c1	none
Cc1cc(Cl)cc(C)c1OCCCCN1CCOCC1	SKN-1 block 43
Cc1noc(C)c1NC(=O)Nc1ccc2c(c1)C(=O)N([C@@H](C)CO)C[C@H](C)[C@@H](CN(C)S(=O)(=O)c1ccccc1)O2	none (no result: NR3A LBD binder, NadD inh, SKN-1 block, SMARCA2 act, Vif imaging)
C=CCc1ccc(OCc2ccc(C(=O)Nc3ccc(NC(C)=O)cc3)o2)c(OC)c1	esBAF inh 47
CCOC(=O)N1CCN(C(=O)c2ccc3oc(CCCc4ccccc4)nc3c2)CC1	esBAF inh 81
COc1ccc(C(=O)NCc2oc(-c3ccccc3)cc2C(=O)O)cc1	Vif imaging 61
O=C(c1ccccc1)N1C[C@@H]2[C@H](c3ccccc31)[C@H](CO)N2C(=O)c1cccc(F)c1	none (no result: NR3A LBD binder, NadD inh, SKN-1 block, SMARCA2 act, Vif imaging)
O=[N+]([O-])c1cc(S(=O)(=O)Nc2cccc(C(F)(F)F)c2)ccc1-n1nnc2ccccc21	NR3A LBD binder 18.9
Cc1c(C(=O)Nc2ccccc2F)sc2ncn(CC(=O)N3CCOCC3)c(=O)c12	esBAF inh 42
CN(C)C(=O)CCc1ccc2c3c([nH]c2c1)[C@]1(C)[C@@H](C(=O)N2CCOCC2)C[C@H](CC(=O)NCc2ccco2)C(=O)N1CC3	none
O=C(NCc1ccccc1)c1ccc(S(=O)(=O)N2CCCCCC2)cc1	Vif imaging 77 (no result: NR3A LBD binder)
COc1ccccc1C(=O)Nc1ccc(NC(=O)c2ccco2)cn1	esBAF inh 64
COc1cccc(CNS(=O)(=O)c2cc(Br)cc3c2N(C(C)=O)C(C)C3)c1 (stereo not given)	NR3A LBD binder 12.1
O=C(NCCO)C(=O)NCC1OCCCN1S(=O)(=O)c1cc(F)ccc1F (stereo not given)	NR3A LBD binder 136 (no result: esBAF inh)
C[C@@H]1CCCCO[C@@H](CN(C)C(=O)Cc2ccccc2)[C@@H](C)CN([C@H](C)CO)C(=O)c2cc(NC(=O)c3ccccc3)ccc2O1	none (no result: NR3A LBD binder, NadD inh, SKN-1 block, SMARCA2 act, Vif imaging)
COc1cccc(N2CC(O)=C(c3ccccc3)C2=N)c1	SKN-1 block 35 (no result: esBAF inh)
COC(=O)c1cccc(NC(=O)NC(=O)c2ccc(Cl)cc2)c1	none (no result: Vif imaging)
COc1ccc(-c2csc(NC(=O)CSc3nc(C)cs3)n2)cc1	none
COc1ccc2oc(=N)c(C(=O)Nc3ccc(C)cc3)cc2c1	esBAF inh 43.0
Cc1noc(C)c1NC(=O)N(C)C[C@@H]1OCCCC[C@H](C)Oc2ccc(NC(=O)c3ccncc3)cc2C(=O)N([C@@H](C)CO)C[C@H]1C	none (no result: NR3A LBD binder, NadD inh, SKN-1 block, SMARCA2 act, Vif imaging)
Cc1nc(N2CCN(S(=O)(=O)c3ccc(F)cc3)CC2)c2c(C)c(C)sc2n1	none
Cc1noc(C)c1S(=O)(=O)Nc1ccc2c(c1)C(=O)N([C@@H](C)CO)C[C@@H](C)[C@@H](CN(C)C(=O)Nc1ccc(F)cc1)OCCCC[C@@H](C)O2	none (no result: NR3A LBD binder, NadD inh, SKN-1 block, SMARCA2 act, Vif imaging)
COc1ccc(C2CC(c3ccccc3)=NN2C(=O)c2cccs2)cc1 (stereo not given)	esBAF inh 47, SKN-1 block 37
CC1CCN(C(C)C(=O)Nc2ccccc2-c2ccccc2)CC1 (stereo not given)	SKN-1 block 43.6

High-throughput results (PubChem BioAssay)
